In PubChem BioAssay (NCATS):
Results filed as inconclusive are left out. A number with no mark means an inactive call. Active and inactive are the calls of the source. The call rests on the fitted dose curve; in most records, active means well fitted cell-killing curve with a large enough effect; inconclusive means small, poorly fitted or top-dose-only effect, or effect the other way; inactive means no such curve, though single readings can be large or run the other way.

Assays:
[1] = Quantitative High-Throughput drug screen in 47 multiple myeloma cell lines against the NCATS MIPE library collection: KMS28PE_JCRB cell viability assay (AID 1918983); further: nearly all actives have a fitted effect of over 35% in size
Outline: (§1)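 MIPE 4.0 approved/investigational drugs; 500 cells/well; 48 h 37 °C humidified 5% CO2; CTG luminescence readout; DMSO = 100%, media = 0% viability.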

[2] = Quantitative High-Throughput drug screen in 47 multiple myeloma cell lines against the NCATS MIPE library collection: OPM1_PLB cell viability assay (AID 1918989); further: nearly all actives have a fitted effect of over 40% in size
Outline: as §1

[3] = Quantitative High-Throughput drug screen in 47 multiple myeloma cell lines against the NCATS MIPE library collection: SKMM1_PLB cell viability assay (AID 1919863); conditions: SKMM1 myeloma viability, CellTiter-Glo ATP, 48 h; viability: hits give low values; further: nearly all actives have a fitted effect of over 35% in size; on viability: series mostly up to about 46 µM
Outline: as §1

[4] = Quantitative High-Throughput drug screen in 47 multiple myeloma cell lines against the NCATS MIPE library collection: L363_DSMZ cell viability assay (AID 1918984); further: nearly all actives have a fitted effect of over 40% in size
Outline: as §1

[5] = Quantitative High-Throughput drug screen in 47 multiple myeloma cell lines against the NCATS MIPE library collection: OCIMY5_PLB cell viability assay (AID 1918988); further: nearly all actives have a fitted effect of over 65% in size
Outline: as §1

[6] = Quantitative High-Throughput drug screen in 47 multiple myeloma cell lines against the NCATS MIPE library collection: U266_ATCC cell viability assay (AID 1919864); further: nearly all actives have a fitted effect of over 35% in size
Outline: as §1

[7] = Quantitative High-Throughput drug screen in 47 multiple myeloma cell lines against the NCATS MIPE library collection: XG6_PLB cell viability assay (AID 1919865); further: nearly all actives have a fitted effect of over 40% in size
Outline: as §1

[8] = Quantitative High-Throughput drug screen in 47 multiple myeloma cell lines against the NCATS MIPE library collection: KMS34_JCRB cell viability assay (AID 1918985); further: nearly all actives have a fitted effect of over 40% in size
Outline: as §1

[9] = Quantitative High-Throughput drug screen in 47 multiple myeloma cell lines against the NCATS MIPE library collection: OCIMY7_PLB cell viability assay (AID 1918987); further: nearly all actives have a fitted effect of over 65% in size
Outline: as §1
Potency means the concentration at half of the fitted maximal effect.

Question: Which Potency [1] does the source give for CCNC(=O)Nc1ccc2ncc(Nc3ccc(C)cc3)nc2n1 here?
Answer: inactive

Question: What about the Potency [2] of the same compound?
Answer: 7.43 µM (active)

Question: What about the viability [3] of the same compound?
Answer: 139%

Question: With CN(C1CCc2c(c3ccccc3n2CC(=O)O)C1)S(=O)(=O)c1ccc(F)cc1 (configuration not stated) as the compound, how does the Potency [4] read?
Answer: 1.48 µM (active)

Question: What about the Potency [5] of the same compound?
Answer: 4.69 µM (active)

Question: What about the Potency [6] of the same compound?
Answer: 18.7 µM (active)

Question: What about the Potency [7] of the same compound?
Answer: 1.87 µM (active)

Question: For C=CC(=O)Nc1cccc(Oc2nc(Nc3ccc(N4CCN(C)CC4)cc3OC)ncc2Cl)c1, which Potency [8] is on record?
Answer: 16.6 µM (active)

Question: What about the Potency [9] of the same compound?
Answer: 0.001 µM (active)

Question: What about the Potency [5] of the same compound?
Answer: 0.0026 µM (active)

Question: What about the Potency [2] of the same compound?
Answer: 0.662 µM (active)

Question: And the Potency [6]?
Answer: 23.5 µM (active)

Question: Which Potency [9] does the source give for Cn1cc(-c2ccncc2)c(-c2ccc(OCc3ccc4ccccc4n3)cc2)n1 here?
Answer: 10.5 µM (active)

Question: What about the Potency [5] of the same compound?
Answer: 16.6 µM (active)

Question: What about the Potency [2] of the same compound?
Answer: 10.5 µM (active)

Question: And the Potency [7]?
Answer: 5.9 µM (active)

Question: What does the source list for Cc1cnc(-c2cnc(NCCNc3ccc(C#N)cn3)nc2-c2ccc(Cl)cc2Cl)[nH]1?
Answer: Potency [4]: inactive; Potency [8]: 5.9 µM (active); Potency [9]: 4.18 µM (active); Potency [5]: 20.9 µM (active); Potency [7]: 6.62 µM (active)

Question: Which results are given for CC(C)(C)c1cc(NC(=O)Nc2ccc(-c3cn4c(n3)sc3cc(OCCN5CCOCC5)ccc34)cc2)no1?
Answer: Potency [4]: inactive; Potency [9]: inactive; Potency [5]: 9.35 µM (active); Potency [7]: 0.418 µM (active)

Question: What does the source list for COc1ccc(C=Cc2cc(OC)c(OC)c(OC)c2)cc1O?
Answer: Potency [4]: inactive; Potency [8]: inactive; Potency [9]: inactive; Potency [2]: inactive; viability [3]: 34.9%; Potency [6]: inactive; Potency [7]: inactive

Question: Which results are given for COc1ccc(OC)c(-c2nnc3ccc(-c4ccc(OC)c(O[C@@H]5CCOC5)c4)nn23)c1?
Answer: Potency [1]: 14.8 µM (active); Potency [5]: 16.6 µM (active); Potency [2]: 8.33 µM (active); Potency [6]: 7.43 µM (active); Potency [7]: 8.33 µM (active)

Question: For C[C@]12CC[C@H](O)CC1=CCC1C2CC[C@]2(C)C(n3cnc4ccccc43)=CCC12 (some centres not stated), which Potency [2] is on record?
Answer: inactive

Question: What about the viability [3] of the same compound?
Answer: 80.8%

Question: What about the Potency [7] of the same compound?
Answer: 14.8 µM (active)

Question: For Nc1cccc(-c2cc3c(Oc4cccc(O)c4)ncnc3[nH]2)c1, which Potency [8] is on record?
Answer: 18.7 µM (active)

Question: And the Potency [9]?
Answer: 2.64 µM (active)

Question: What about the Potency [5] of the same compound?
Answer: 23.5 µM (active)

Question: And the Potency [2]?
Answer: 20.9 µM (active)

Question: And the Potency [7]?
Answer: 2.09 µM (active)

Question: Which Potency [1] does the source give for CC(=O)Nc1nc(C)c(-c2ccc(Cl)c(S(=O)(=O)NCCO)c2)s1 here?
Answer: 16.6 µM (active)

Question: And the Potency [9]?
Answer: 0.105 µM (active)

Question: And the Potency [2]?
Answer: 2.96 µM (active)

Question: What about the Potency [6] of the same compound?
Answer: 6.62 µM (active)

Question: What about the Potency [7] of the same compound?
Answer: 2.09 µM (active)

Question: With COc1cc(Nc2ncc(F)c(Nc3ccc4c(n3)N(COP(=O)(O)O)C(=O)C(C)(C)O4)n2)cc(OC)c1OC as the compound, how does the Potency [4] read?
Answer: 2.35 µM (active)

Question: What about the Potency [9] of the same compound?
Answer: 1.87 µM (active)

Question: What about the Potency [5] of the same compound?
Answer: 26.4 µM (active)

Question: What about the Potency [2] of the same compound?
Answer: 1.87 µM (active)

Question: And the Potency [7]?
Answer: 1.48 µM (active)

Question: Which Potency [9] does the source give for CC(C)(C)NC(=O)[C@H]1CN(Cc2cccnc2)CCN1C[C@@H](O)C[C@@H](Cc1ccccc1)C(=O)N[C@H]1c2ccccc2C[C@H]1O here?
Answer: 10.5 µM (active)

Question: What about the Potency [2] of the same compound?
Answer: 11.8 µM (active)

Question: What about the Potency [3] of the same compound?
Answer: 18.7 µM (active)

Question: And the Potency [7]?
Answer: 23.5 µM (active)

Question: Which Potency [4] does the source give for COc1ccc(-n2nc(C(N)=O)c3c2C(=O)N(c2ccc(N4CCCCC4=O)cc2)CC3)cc1 here?
Answer: inactive

Question: And the Potency [8]?
Answer: inactive

Question: What about the Potency [9] of the same compound?
Answer: inactive

Question: What about the Potency [5] of the same compound?
Answer: inactive

Question: And the Potency [2]?
Answer: inactive

Question: What about the Potency [7] of the same compound?
Answer: inactive

Question: For Clc1ccc2ncc(-c3cccc(NC4CNC4)n3)n2c1, which Potency [8] is on record?
Answer: 8.33 µM (active)

Question: What about the Potency [9] of the same compound?
Answer: 14.8 µM (active)

Question: And the Potency [5]?
Answer: 23.5 µM (active)

Question: What about the Potency [2] of the same compound?
Answer: 14.8 µM (active)

Question: And the Potency [6]?
Answer: 18.7 µM (active)

Question: What about the Potency [7] of the same compound?
Answer: 8.33 µM (active)

Question: Which Potency [4] does the source give for CC1(C)O[C@@H]2C[C@@H]3[C@H]4C[C@@H](F)C5=CC(=O)C=C[C@]5(C)[C@@]4(F)[C@@H](O)C[C@]3(C)[C@]2(C(=O)CO)O1 here?
Answer: 0.0372 µM (active)

Question: And the Potency [8]?
Answer: inactive

Question: What about the Potency [5] of the same compound?
Answer: 0.0166 µM (active)

Question: What about the Potency [2] of the same compound?
Answer: 0.0187 µM (active)

Question: What about the Potency [7] of the same compound?
Answer: inactive

Question: Which Potency [8] does the source give for CC[C@H](CO)Nc1nc(NCc2ccccc2)c2ncn(C(C)C)c2n1 here?
Answer: 26.4 µM (active)

Question: And the Potency [9]?
Answer: 16.6 µM (active)

Question: And the Potency [5]?
Answer: 18.7 µM (active)

Question: What about the Potency [2] of the same compound?
Answer: 23.5 µM (active)

Question: What about the Potency [6] of the same compound?
Answer: 23.5 µM (active)

Question: And the Potency [7]?
Answer: 14.8 µM (active)

Question: What does the source list for CCN1CCN(Cc2ccc(-c3cc4c(N[C@H](C)c5ccccc5)ncnc4[nH]3)cc2)CC1?
Answer: Potency [4]: 0.0235 µM (active); Potency [9]: inactive; Potency [2]: 0.372 µM (active); Potency [6]: 0.166 µM (active)

Question: Which Potency [9] does the source give for C[C@]1(CO)CN(c2cc(C(=O)Nc3ccc4c(c3)-c3c(c(C(N)=O)nn3-c3ccc(F)cc3)CC4)c(Cl)cn2)C[C@@]1(C)CO here?
Answer: 1.87 µM (active)

Question: And the Potency [5]?
Answer: 8.33 µM (active)

Question: And the Potency [2]?
Answer: 3.72 µM (active)

Question: And the Potency [6]?
Answer: 18.7 µM (active)

Question: And the Potency [7]?
Answer: 4.18 µM (active)

Question: Which Potency [1] does the source give for Nc1ccc(S(=O)(=O)Nc2ncccn2)cc1 here?
Answer: inactive

Question: What about the Potency [2] of the same compound?
Answer: inactive

Question: What about the Potency [6] of the same compound?
Answer: inactive

Question: What about the Potency [7] of the same compound?
Answer: inactive

Question: What does the source list for Cc1ccc(CN2CCNCC2)cc1NC(=O)CNc1ccc(F)c(F)c1?
Answer: Potency [1]: 20.9 µM (active); Potency [5]: 18.7 µM (active); Potency [7]: inactive

Question: For CCCn1c(=O)c2[nH]c(-c3cnn(Cc4cccc(C(F)(F)F)c4)c3)nc2n(CC)c1=O, which Potency [1] is on record?
Answer: inactive

Question: And the Potency [5]?
Answer: 23.5 µM (active)

Question: And the Potency [2]?
Answer: inactive

Question: What about the Potency [6] of the same compound?
Answer: inactive

Question: With Cc1ccc(S(=O)(=O)Nc2cc(Cl)ccc2C(=O)Nc2nc(-c3ccccc3)cs2)cc1 as the compound, how does the Potency [8] read?
Answer: 20.9 µM (active)

Question: And the Potency [2]?
Answer: 4.69 µM (active)

Question: And the Potency [3]?
Answer: 16.6 µM (active)

Question: And the Potency [6]?
Answer: 20.9 µM (active)

Question: With COc1cccc(-c2ccc(NC(=O)C3=C(C(=O)O)CCC3)c(F)c2)c1 as the compound, how does the Potency [4] read?
Answer: inactive

Question: And the Potency [2]?
Answer: 6.62 µM (active)

Question: What about the Potency [3] of the same compound?
Answer: 5.9 µM (active)

Question: What about the Potency [6] of the same compound?
Answer: 13.2 µM (active)

Question: With COc1cc2c(Nc3ccc(NC(=O)c4ccccc4)cc3)ncnc2cc1OCCCN1CCOCC1 as the compound, how does the Potency [9] read?
Answer: 2.64 µM (active)

Question: And the Potency [5]?
Answer: 18.7 µM (active)

Question: And the Potency [2]?
Answer: 20.9 µM (active)

Question: And the Potency [6]?
Answer: 23.5 µM (active)

Question: What about the Potency [7] of the same compound?
Answer: 14.8 µM (active)

Question: Which Potency [8] does the source give for COc1cc2nccc(Oc3ccc(NC(=O)C4(C(=O)Nc5ccc(F)cc5)CC4)cc3)c2cc1OC here?
Answer: 14.8 µM (active)

Question: What about the Potency [9] of the same compound?
Answer: 18.7 µM (active)

Question: And the Potency [5]?
Answer: 18.7 µM (active)

Question: And the Potency [2]?
Answer: 23.5 µM (active)

Question: What about the Potency [3] of the same compound?
Answer: 16.6 µM (active)

Question: And the Potency [6]?
Answer: 20.9 µM (active)

Question: What about the Potency [7] of the same compound?
Answer: 0.743 µM (active)
